Measurements as given in PubChem BioAssay AID1159580 (chemical genetic matrix, 2015).
Several values for one entry are separate records, joined by “and”; a condition that tells them apart may be missing. Equal values may be shown once. The campaign covered roughly 5,500 compounds. About 2,000 (36%) were called active. Another 18% or so got no clear call; they are omitted. No stated cut-off is given here; in the data, active means normalized growth mostly below about 0.91 (no sharp cut-off); inconclusive means no clear call, values can overlap the other calls; inactive means mostly above about 0.92. Some of the results follow.

Assay: chemical genetic growth profiling, strain panel (AID 1159580);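 further: tested at 20 µM; growth read once vehicle control cultures reached saturation at 30 °C; 1 = growth at the plate median or of vehicle wells; lower values mean less growth of the strain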
Details: S. cerevisiae deletion strains, growth OD

Measured: normalized growth

COc1ccc(C(CN(C)C)C2(O)CCCCC2)cc1 (stereo unspecified)
inactive: locus YAL013W, strain DEP1, hits give low values 1.01 | locus YAL021C, strain ccr4, hits give low values 0.976 | locus YAL026C, strain drs2, hits give low values 0.995 | locus YAL030W, strain snc1, hits give low values 0.988 | locus YBL061C, strain skt5, hits give low values 0.992 | locus YBR009C, strain hhf1, hits give low values 1.01 | locus YBR021W, strain FUR4, hits give low values 1.02 | locus YBR023C, strain chs3, hits give low values 1.01 | locus YBR171W, strain sec66, hits give low values 0.982 | locus YBR229C, strain ROT2, hits give low values 1.01 | locus YBR231C, strain swc5, hits give low values 1.03 | locus YBR279W, strain paf1, hits give low values 1.01 | locus YCL011C, strain gbp2, hits give low values 0.994 | locus YCL016C, strain dcc1, hits give low values 1.01 | locus YCL029C, strain bik1, hits give low values 0.979 | locus YCL069W, strain vba3, hits give low values 0.974 | locus YCR088W, strain abp1, hits give low values 0.99 | locus YDL005C, strain med2, hits give low values 0.978 | locus YDL035C, strain GPR1, hits give low values 1.02 | locus YDL040C, strain nat1, hits give low values 0.962 | locus YDL074C, strain BRE1, hits give low values 1.03 | locus YDL101C, strain DUN1, hits give low values 1.02 | locus YDL134C, strain PPH21, hits give low values 1.02 | locus YDL185W, strain tfp1, hits give low values 0.997 | locus YDL192W, strain arf1, hits give low values 0.991 | locus YDR001C, strain nth1, hits give low values 0.986 | locus YDR069C, strain doa4, hits give low values 0.973 | locus YDR101C, strain arx1, hits give low values 0.986 | locus YDR137W, strain rgp1, hits give low values 0.971 | locus YDR150W, strain NUM1, hits give low values 1.01 | locus YDR159W, strain sac3, hits give low values 0.974 | locus YDR162C, strain NBP2, hits give low values 0.985 | locus YDR195W, strain ref2 0.975 | locus YDR297W, strain sur2, hits give low values 0.994 | locus YDR318W, strain mcm21, hits give low values 0.996 | locus YDR334W, strain swr1, hits give low values 0.97 | locus YDR335W, strain msn5, hits give low values 0.996 | locus YDR388W, hits give low values 0.988 | locus YDR392W, strain spt3, hits give low values 0.985 | locus YDR502C, strain sam2, hits give low values 0.99 | locus YEL003W, strain gim4, hits give low values 0.976 | locus YEL037C, strain rad23, hits give low values 0.974 | locus YEL061C, strain CIN8 (second series), hits give low values 0.98 | locus YEL061C, strain CIN8, hits give low values 1.01 | locus YER015W, strain faa2, hits give low values 1.01 | locus YER016W, strain bim1, hits give low values 0.972 | locus YER110C, hits give low values 0.99 | locus YER111C, strain swi4, hits give low values 0.994 | locus YER155C, strain BEM2 (second series), hits give low values 0.962 | locus YER155C, strain BEM2, hits give low values 0.987 | locus YER167W, strain BCK2, hits give low values 1.01 | locus YFR010W, strain ubp6, hits give low values 0.987 | locus YGL078C, strain dbp3, hits give low values 0.989 | locus YGL086W, strain mad1, hits give low values 0.996 | locus YGL167C, strain pmr1, hits give low values 0.979 | locus YGL173C, strain kem1, hits give low values 0.987 | locus YGL227W, strain vid30, hits give low values 0.988 | locus YGL240W, strain doc1, hits give low values 0.992 | locus YGL248W, strain PDE1, hits give low values 1.01 | locus YGL253W, strain hxk2, hits give low values 0.999 | locus YGR078C, strain PAC10, hits give low values 1 | locus YGR135W, strain pre9, hits give low values 0.985 | locus YGR229C, strain SMI1, hits give low values 1.02 | locus YGR252W, strain gcn5, hits give low values 0.973 | locus YHR013C, strain ard1, hits give low values 0.932 | locus YHR027C, strain rpn1, hits give low values 0.987 | locus YHR030C, strain SLT2, hits give low values 1.01 and 1 | locus YHR079C, strain IRE1 (second series), hits give low values 0.99 | locus YHR079C, strain IRE1, hits give low values 1.01 | locus YHR094C, strain hxt1, hits give low values 0.997 | locus YHR129C, strain ARP1, hits give low values 1.01 | locus YHR142W, strain chs7, hits give low values 0.974 | locus YHR200W, strain rpn10, hits give low values 0.996 | locus YIL066C, strain RNR3, hits give low values 1.01 | locus YIL073C, strain SPO22, hits give low values 1.04 | locus YIL125W, strain kgd1, hits give low values 0.998 | locus YIR030C, strain dcg1, hits give low values 0.986 | locus YJL092W, strain hpr5, hits give low values 0.976 | locus YJL095W, strain BCK1 (second series), hits give low values 0.984 | locus YJL095W, strain BCK1, hits give low values 1.01 and 0.997 | locus YJL115W, strain asf1, hits give low values 0.958 | locus YJL129C, strain trk1, hits give low values 0.989 | locus YJL134W, strain LCB3, hits give low values 1.01 | locus YJL154C, strain vps35, hits give low values 0.974 | locus YJL164C, strain tpk1, hits give low values 1 | locus YJL166W, strain qcr8, hits give low values 0.971 | locus YJL168C, strain set2, hits give low values 0.997 | locus YJL187C, strain SWE1 (second series), hits give low values 1.01 | locus YJR043C, strain POL32, hits give low values 1 | locus YJR066W, strain TOR1, hits give low values 0.979 | locus YJR075W, strain HOC1, hits give low values 1.02
